The whole screen tested about 5,500 compounds, of which about 2,000 (36%) were called active. Not shown: some 18% with an inconclusive outcome. Rule as the data show it: active = normalized growth mostly below about 0.91 (no sharp cut-off); inconclusive = no clear call, values can overlap the other calls; inactive = mostly above about 0.92. Some of the results follow.
Experiment: chemical genetic growth profiling, strain panel (AID 1159580);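 also: tested at 20 µM; growth read once vehicle control cultures reached saturation at 30 °C; 1 = growth at the plate median or of vehicle wells; lower values mean less growth of the strain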
Settings: S. cerevisiae deletion strains, growth OD
[1] = locus YDL101C, strain DUN1, active compounds read low
[2] = locus YHR030C, strain SLT2, active compounds read low

Measured: normalized growth

C(=NC(N=Cc1ccccc1)c1ccccc1)c1ccccc1 (centres undefined)
inactive: locus YAR019C, strain CDC15, active compounds read low 0.983 | locus YBL105C, strain PKC1, active compounds read low 0.991 | locus YBR135W, strain CKS1, active compounds read low 0.986 | locus YBR136W, strain MEC1, active compounds read low 0.977 | locus YBR160W, strain CDC28, active compounds read low 0.989 | locus YDL017W, strain CDC7, active compounds read low 0.99 | locus YDL028C, strain MPS1, active compounds read low 0.984 | [1] 0.994 | locus YDL108W, strain KIN28, active compounds read low 0.976 | locus YDL132W, strain cdc53, active compounds read low 0.992 | locus YDL214C, strain PRR2, active compounds read low 0.956 | locus YDR052C, strain DBF4, active compounds read low 0.989 | locus YDR054C, strain cdc34, active compounds read low 0.991 | locus YDR226W, strain ADK1, active compounds read low 0.992 | locus YDR477W, strain SNF1, active compounds read low 0.963 | locus YER123W, strain YCK3, active compounds read low 0.937 | locus YER133W, strain GLC7, active compounds read low 0.971 | locus YFL009W, strain cdc4, active compounds read low 0.992 | locus YFL029C, strain CAK1, active compounds read low 0.981 | locus YFR003C, strain YPI1, active compounds read low 0.989 | locus YFR019W, strain FAB1, active compounds read low 0.962 | locus YFR028C, strain CDC14, active compounds read low 0.995 | locus YGR040W, strain KSS1, active compounds read low 0.958 | locus YGR052W, strain FMP48, active compounds read low 1.03 | locus YGR092W, strain DBF2, active compounds read low 0.974 | [2] 0.919 | locus YHR079C, strain IRE1, active compounds read low 0.934 | locus YHR082C, strain KSP1, active compounds read low 0.986 | locus YHR205W, strain SCH9, active compounds read low 0.894 | locus YIL147C, strain SLN1, active compounds read low 0.984 | locus YJL095W, strain BCK1, active compounds read low 0.918 | locus YJL128C, strain PBS2, active compounds read low 0.961 | locus YJL157C, strain FAR1, active compounds read low 0.977 | locus YJR016C, strain ILV3, active compounds read low 0.997 | locus YJR066W, strain TOR1 (second series), active compounds read low 0.937 | locus YJR066W, strain TOR1, active compounds read low 0.973 | locus YKL048C, strain ELM1, active compounds read low 0.957 | locus YKL067W, strain YNK1, active compounds read low 0.956 | locus YKL101W, strain HSL1, active compounds read low 0.941 | locus YKL193C, strain SDS22, active compounds read low 0.995 | locus YKL203C, strain TOR2, active compounds read low 1.02 | locus YLR133W, strain CKI1, active compounds read low 0.958 | locus YLR403W, strain SFP1, active compounds read low 0.945 | locus YML070W, strain DAK1, active compounds read low 0.947 | locus YMR001C, strain CDC5, active compounds read low 0.995 | locus YMR205C, strain PFK2 (second series), active compounds read low 0.953 | locus YMR277W, strain FCP1, active compounds read low 0.998 | locus YNL006W, strain LST8, active compounds read low 0.994 | locus YNL020C, strain ARK1, active compounds read low 0.966 | locus YNL161W, strain CBK1, active compounds read low 0.992 | locus YNL183C, strain NPR1, active compounds read low 0.946 | locus YNL207W, strain RIO2, active compounds read low 0.983 | locus YNL222W, strain SSU72, active compounds read low 0.99 | locus YNL307C, strain MCK1 (second series), active compounds read low 0.964 | locus YOL078W, strain AVO1, active compounds read low 0.992 | locus YOL136C, strain PFK27, active compounds read low 0.968 | locus YOR061W, strain CKA2, active compounds read low 0.942 | locus YOR119C, strain RIO1, active compounds read low 0.972 | locus YOR231W, strain MKK1, active compounds read low 0.911 | locus YOR329C, strain SCD5, active compounds read low 0.989 | locus YPL031C, strain PHO85, active compounds read low 0.962 | locus YPL153C, strain RAD53, active compounds read low 0.955 | locus YPL204W, strain HRR25, active compounds read low 0.976 | locus YPL209C, strain IPL1, active compounds read low 0.99 | locus YPL256C, strain CLN2, active compounds read low 0.913 | locus YPR025C, strain CCL1, active compounds read low 0.991 | locus YPR106W, strain ISR1, active compounds read low 0.99 | locus YPR111W, strain DBF20, active compounds read low 0.985 | strain NNK1, active compounds read low 0.981 | strain TSCII, active compounds read low 0.991
active: locus YLR113W, strain HOG1, active compounds read low 0.856

O=C(NC(c1ccccc1)C(N=Cc1ccccc1)c1ccccc1)c1ccccc1 (centres undefined)
inactive: locus YAL013W, strain DEP1, active compounds read low 1 | locus YBR229C, strain ROT2, active compounds read low 1.02 | locus YCL061C, strain MRC1, active compounds read low 1.02 | [1] 1 | locus YDR150W, strain NUM1, active compounds read low 0.959 | locus YEL061C, strain CIN8, active compounds read low 1.03 | locus YGR078C, strain PAC10, active compounds read low 1.01 | locus YGR229C, strain SMI1, active compounds read low 1.02 | [2] 1.05 | locus YHR087W, strain rtc3, active compounds read low 1 | locus YJL187C, strain SWE1, active compounds read low 1.02 | locus YJR043C, strain POL32, active compounds read low 1.02 | locus YJR075W, strain HOC1, active compounds read low 1.01 | locus YLR039C, strain RIC1, active compounds read low 1.04 | locus YLR058C, strain SHM2 (second series), active compounds read low 1.03 | locus YLR085C, strain ARP6, active compounds read low 1.03 | locus YLR262C, strain YPT6, active compounds read low 1.1 | locus YML094W, strain GIM5, active compounds read low 1.01 | locus YMR219W, strain ESC1, active compounds read low 1.01 | locus YMR263W, strain SAP30, active compounds read low 0.978 | locus YMR307W, strain GAS1, active compounds read low 0.999 | locus YNL153C, strain GIM3, active compounds read low 0.998 | locus YNL298W, strain CLA4 (second series), active compounds read low 1.05 | locus YNL322C, strain KRE1, active compounds read low 1 | locus YNR030W, strain Alg12, active compounds read low 1.02 | locus YPL055C, strain LGE1, active compounds read low 0.917 | locus YPL241C, strain CIN2, active compounds read low 1.01 | locus YPR135W, strain CTF4, active compounds read low 1.01

Reference: PubChem BioAssay AID1159580 (chemical genetic matrix, 2015)
